Bioassay records as filed in PubChem.
USP8 block – blocks human USP8 ubiquitin-rhodamine cleavage. purified USP8, Ub-rhodamine cleavage fluorescence, 30 min. P40818. hit rate 4.2% among 47,000. inhibition, % at 20 µM
OTUD3 block – blocks human OTUD3 ubiquitin-rhodamine cleavage; Q5T2D3; purified OTUD3, Ub-rhodamine fluorescence, 2 h; inhibition, % at 25 µM; hit rate 0.7% among 47,000
USP10 block – human USP10 deubiquitinase inhibition | purified USP10, Ub-rhodamine fluorescence, 60 min | Q14694 | hit rate 1.1% among 47,000 | inhibition, % at 20 µM
UCHL1 block – human UCHL1 deubiquitinase inhibition; purified UCHL1, Ub-rhodamine cleavage fluorescence; inhibition, % at 20 µM; hit rate 0.2% among 47,000; AID 1645859
USP7 inh – human USP7 deubiquitinase inhibition | purified USP7, Ub-rhodamine cleavage fluorescence | inhibition, % at 20 µM | hit rate 0.3% among 47,000 | AID 1645854
Hits are given with their value; . = inactive. Shown are actives, neighbours in structure and some others; about 4.9% of the full set was active somewhere. No stated cut-off is given here; in the data, active means inhibition above about 30%; inactive means the rest.

SMILES	USP8 block	OTUD3 block	USP10 block	UCHL1 block	USP7 inh
O=C(Cn1cncc(-c2nc(-c3ccccc3)cs2)c1=O)Nc1ccc(F)cc1F	41	.	.	.	.
COc1ccccc1C(=O)Nc1c(C(=O)N2CCOCC2)oc2ccccc12	.	.	.	.	.
O=C(CNC(=O)c1cc2c(=O)n3ccccc3nc2s1)c1ccccc1	44	.	.	.	.
CNc1nc2c(c(=O)n1Cc1ccccc1)CCN(C(=O)NC1CCCC1)C2	.	.	.	.	.
Cc1ccc(C)c(NC(=O)c2c(C)sc3c(=O)n(C(C)C)cnc23)c1	.	.	.	.	.
Cc1cc(C(=O)N2CCC3(CC2)CC[C@@]2(C(=O)N(C)C)CN(S(C)(=O)=O)C[C@@H]32)n[nH]1	.	.	.	.	.
CC(=O)N1[C@@H](CNC(=O)c2ccccn2)C[C@@]2(C)[C@@H](O)CCCC[C@@H]12	.	.	.	.	.
Fc1ccc(C(c2ccccc2)N2CCCNCC2)cc1 (stereo not drawn)	.	.	.	.	.
OCCCn1c(-c2ccccc2)cn2c(-c3ccccc3)c(-c3ccccc3)nc12	.	.	.	.	.
COc1ccccc1-c1noc(-c2nn(-c3ccc(C)c(C)c3)ccc2=O)n1	.	.	.	.	.
Clc1ncc(CN2CCc3ccccc3C2)s1	35	.	.	.	.
COc1cccc(NC(=O)Cn2c3ccccc3n3c(=O)cc(-c4ccccc4)nc23)c1	88.2	.	48.8	.	.
COc1ccc(C(=O)C2CC(=O)Nc3c2c(C)nn3-c2ccc(Br)cc2)cc1 (stereo not drawn)	30.1	.	.	.	.
COc1cccc(-c2cc(CC(=O)Nc3ccc(C(N)=O)cc3)no2)c1	40	.	.	.	.
Cc1cccc(S(=O)(=O)Nc2ccc(N3CCN(C)CC3)c(C(=O)O)c2)c1	88.9	.	.	.	.
O=S(=O)(O)c1cc2cc3ccccc3cc2[nH]1	87	.	.	.	.
O=C(NCc1cccnc1)[C@@H]1CC[C@@H]2[C@@H](CCN2Cc2ccco2)O1	.	.	.	.	.
CCCn1c(C(=O)Nc2ccccc2F)cc2c(=O)n(C)c(=O)n(C)c21	.	.	.	.	.
O=C(NC(Cc1c[nH]c2ccccc12)c1nc2ccccc2[nH]1)c1ccccc1 (stereo not drawn)	42	.	.	.	.
CC1(C)C(=O)Nc2ccccc2N1C(=O)COc1ccc(-c2nnco2)cc1	.	.	.	.	.
COc1ccc(OC)c(-n2c(SCC(=O)N3CCc4ccccc43)nnc2-c2cccc(S(=O)(=O)N(C)C)c2)c1	.	32.0	.	.	.
O=C(Nc1nccnc1C(=O)NCc1ccccn1)c1ccccc1	37.7	.	.	.	.
CC1CCN(c2nnc(-c3nc(C4CC4)no3)c3ccccc23)CC1	.	31.0	.	.	.
Cc1cc(NC(=O)CSc2nnc(-c3ccc4c(c3)OCCO4)o2)no1	31	.	.	.	.
C[C@@H]1/C=C/CC/C=C/C(=O)[C@H](C)[C@@H]2CC[C@@H](C)[C@@](O)(O2)C(=O)C(=O)N2CCCC[C@H]2C(=O)O[C@H]([C@H](C)C[C@@H]2CC[C@@H](O)[C@H](O)C2)CC1	.	43.2	.	.	.
SMILES	USP8 block	OTUD3 block	USP10 block	UCHL1 block	USP7 inh
C=C(NC(=O)C(=C)NC(=O)c1ccc2c(n1)-c1coc(n1)C(=C)NC(=O)C(=C)NC(=O)c1nc(oc1C)C(=C)NC(=O)C(C(C)(C)O)NC(=O)C(=C)NC(=O)c1nc(oc1C)/C(=C/C)NC(=O)C(C(C)O)NC(=O)c1csc-2n1)C(N)=O (stereo not drawn)	.	.	.	.	.
Cc1ccc(NC(=O)Cn2cncc(-c3nc(-c4ccccc4)cs3)c2=O)cc1F	41	.	33	.	.
CC(=O)N1CCCC(Cc2cnc(-c3ncc(C)[nH]3)cn2)C1 (stereo not drawn)	.	.	.	.	.
CC(C)(C)Cc1nnc(-c2cnc3onc(C4CCCC4)c3c2)o1	35	.	.	.	.
COc1ccc(CCNC(=O)c2cn(-c3ccc(F)cc3)nn2)cc1OC	.	.	.	.	.
COc1ccc(N2C(=O)c3cc4ccccc4n3CC2(C)C(=O)NC2CCCC2)cc1 (stereo not drawn)	31.2	.	.	.	.
CCNC(=O)c1ccc(N2CCNCC2)c(NS(=O)(=O)c2cc(C)ccc2C)c1	35.9	.	.	.	.
CCC(C)c1ccccc1NC(=O)c1cccc(OCc2c(C)noc2C)c1 (stereo not drawn)	.	.	.	.	.
Cc1cc(-c2nnc(-c3ccccc3)o2)c(C)o1	.	.	.	.	.
Cc1ccc(S(=O)(=O)Nc2ccc(Cl)cc2)cc1NC(=O)CC(=O)c1ccccc1	50.9	.	.	.	.
O=C1C[C@@H]2O[C@H](CNC(=O)[C@@H]3CN(CCN3C(=O)C3CCOCC3)C(=O)[C@@H]3C[C@@H](CN3Cc3ccc(F)cc3)N1)[C@@H](O)[C@H]2O	.	.	.	.	.
Nc1c(C(=O)c2ccco2)sc2c1c(=O)[nH]c(=O)n2Cc1ccc2c(c1)OCO2	53.7	.	.	.	.
Cc1cc(C)nc(NCCC(=O)N2CCC3(CC=CCOC3)CC2)n1	.	.	.	.	.
CCCCCCCCC/C=C/C(=O)CCc1c(O)c(C=O)c2c(c1O)C(=O)OC2O (stereo not drawn)	31.4	74.6	45.4	86.3	86.7
O=C(OCc1ccc(Br)cc1)c1ccc2ccccc2n1	.	.	.	.	.
CC(C)CCNC(=O)c1ccc2c(=O)n(C3CCCC3)c(=O)[nH]c2c1	34.4	.	.	.	.
CC(C(=O)Nc1ccc2[nH]c(=O)[nH]c2c1)N1CCCCCC1 (stereo not drawn)	.	.	.	.	.
O=C(Cn1ccc2ccc([N+](=O)[O-])cc21)NCc1ccc2c(c1)OCO2	.	.	.	.	.
Cn1c(C(=O)NCc2ccccn2)cc2c(=O)[nH]c3ccccc3c21	87.4	.	.	.	.
COc1ccc(C2CC(=O)N(CCc3ccccc3)C(=O)C2)cc1OC	.	.	.	.	.
CC(C)c1noc(-c2ccn3c(CC(=O)Nc4ccccc4)nnc3c2)n1	40	.	.	.	.
O=S1(=O)CCN(Cc2cccnc2)c2c(Oc3ccccc3F)nc(F)c(Cl)c21	.	.	.	.	.
O=c1[nH]c(C2CCN(S(=O)(=O)c3ccc(S(=O)(=O)NC4CCCC4)cc3)CC2)nc2c1nnn2Cc1cccc(Cl)c1	.	.	37	.	.
O=C(Cc1cccnc1)Nc1ccc(N2CCN(C3CCCC3)C2=O)nc1	37	.	.	.	.
OCCn1c(-c2ccccc2)cn2c(-c3ccccc3)c(-c3ccccc3)nc12	58	.	.	.	.
Cc1nnc(-c2ccc3ccn(CC(=O)NC4CCCC4)c3c2)o1	.	.	.	.	.
Cc1ccsc1C1CCCCCN1S(=O)(=O)c1ccccc1F (stereo not drawn)	32	.	.	.	.
Cc1cccc(N2C(=O)N(c3ccccc3)C3CS(=O)(=O)CC32)c1 (stereo not drawn)	.	.	.	.	.
O=C(Nc1c2c(nn1-c1ccc([N+](=O)[O-])cc1)CSC2)c1c(F)cccc1F	.	.	34	.	.
